Gal4-VP16 FLuc: VP16 counterscreen qHTS for inhibitors of ROR gamma transcriptional activity; Potency, µM (series often up to 53.6 µM), for inactives: top-dose activity, negative = inhibition, most hits filed as inhibitors; Drosophila S2 Gal4-VP16 UAS-luciferase, luminescence, 20 h; hit rate 3.5% among 310,000; AID 2546, 2010;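 also: Gal4-VP16 expression switched on by copper sulfate through the metallothionein promoter; % is scaled to controls: 0 for no effect and ±100 for the full control effect; nearly all actives have a fitted effect of over 50% in size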
Chronic BCR inh: qHTS Assay to Find Inhibitors of Chronic Active B-Cell Receptor Signaling | Potency, µM (highest dose often 46.1 µM), for inactives: top-dose activity change, negative = inhibition, hits mostly inhibitors | AID 493014, 2011 | ABC-DLBCL IkBa-CBG/CBR reporter, luminescence ratio, 4 h | hit rate 0.05% among 340,000; active = well fitted inhibition curve with a large enough effect in the signal ratio, with a control signal flat, not every such curve was filed as active; inconclusive = small, poorly fitted or top-dose-only effect, or effect the other way, or a change in a side signal; the % refers to the signal ratio;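 also: plate controls were basal doxycycline-induced cells for no effect and cells given 10 µM MG132 for full effect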
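TMD8 ABC-DLBCL cells carrying doxycycline-inducible green luciferase fused to IkappaBalpha plus unfused red luciferase were exposed to compounds (up to 46 uM) for 4 hrs at 37C. Activity came from the overlap-corrected green/red luminescence ratio.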
uPA generation: qHTS for Inhibitors of Cell Surface uPA Generation; hit rate 0.31% among 330,000; cell surface uPA generation assay, qHTS; Potency, µM (series often up to 38.3 µM), inactives show at the top dose activity change, negative = inhibition, actives largely listed as inhibitors; active = well fitted inhibition curve with a large enough effect; inconclusive = small, poorly fitted or top-dose-only effect; inactive = no such curve, though single readings can be large or run the other way; tested in mouse RAW 264.7 cells; also: % is scaled to controls: 0 for no effect and ±100 for the full control effect; nearly all actives have a fitted effect of over 55% in size
RORg inh: qHTS for inhibitors of ROR gamma transcriptional activity; Nuclear receptor ROR-gamma (Mus musculus), P51450; Drosophila S2 Gal4-RORgamma UAS-luciferase reporter, 20 h; Potency, µM (titrated, usually from 53.6 µM), without a hit: at the highest dose activity change, negative = inhibition, most hits filed as inhibitors; hit rate 5.4% among 310,000; also: % is scaled to controls: 0 for no effect and ±100 for the full control effect; nearly all actives have a fitted effect of over 60% in size
Target sequence (P51450 whole entry, looked up, the tested form may be a part): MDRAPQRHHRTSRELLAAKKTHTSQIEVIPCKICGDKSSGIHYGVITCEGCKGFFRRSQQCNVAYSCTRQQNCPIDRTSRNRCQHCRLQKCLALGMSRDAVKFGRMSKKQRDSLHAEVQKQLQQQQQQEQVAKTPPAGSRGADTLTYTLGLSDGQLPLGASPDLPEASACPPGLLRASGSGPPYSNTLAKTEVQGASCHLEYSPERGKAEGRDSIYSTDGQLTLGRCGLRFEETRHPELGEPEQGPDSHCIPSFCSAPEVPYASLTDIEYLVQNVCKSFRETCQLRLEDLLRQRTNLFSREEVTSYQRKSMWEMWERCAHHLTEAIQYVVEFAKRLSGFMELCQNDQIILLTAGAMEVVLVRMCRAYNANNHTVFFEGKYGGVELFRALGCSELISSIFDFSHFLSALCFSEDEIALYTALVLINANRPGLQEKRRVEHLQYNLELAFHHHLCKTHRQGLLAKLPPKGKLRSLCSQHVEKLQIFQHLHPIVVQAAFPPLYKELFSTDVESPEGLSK
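ROR gamma transcriptional activity was tracked as Gal4-UAS luciferase output in stably transfected Drosophila Schneider cells, with compound added 1 hr before 700 uM copper sulfate induction and a 20 hr ambient-temperature incubation.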
a7 integrin act: qHTS for Activators of Integrin-Mediated Alleviation for Muscular Dystrophy; alpha7betagal myoblasts, beta-gal FDG fluorescence, 48 h; Potency, µM (top dose mostly 38.3 µM), for inactives: at the highest dose activation, hits mostly activators; hit rate 0.064% among 350,000;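 also: 100% = response of the positive control SU9516; nearly all actives have a fitted effect of over 60% in size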
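Alpha7betagal+/- myoblasts (passage 13) were plated 16-24 hr, then exposed to compounds (1:260 dilution of DMSO stock) for 48 hours at 37C. After MPER lysis, β-galactosidase reporter activity was read as FDG fluorescence (ex 480/em 540) after 30 minutes.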
Mito fusion act: qHTS Assay for Small Molecule Inhibitors of Mitochondrial Division or Activators of Mitochondrial Fusion. S. cerevisiae fusion-defective mutant growth rescue, CellTiterGlo 48 h. Potency, µM (doses to about 46.1 µM), without a hit: at the top dose growth rescue (activation), actives largely listed as activators. hit rate 0.23% among 320,000. AID 485298, 2010; also: % of control where 0% means no effect; nearly all actives have a fitted effect of over 45% in size
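Yeast fusion mutant, YPEG (non-fermentable carbon), compound, 48 h at 37C non-permissive; CellTiterGlo added, 10 min RT, luminescence read. Rescued growth = division inhibition.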
Active calls of the source: *; ? = inconclusive; · = no result shown; [ ] = another dose, or the depositor's remark. Hits are enriched below; roughly 5.5% of the tested compounds scored in any of these assays. Unless noted, calls follow the shape of the dose curve; as a rule, active = well fitted curve in the direction sought with a large enough effect; inconclusive = small, poorly fitted or top-dose-only effect, or another doubt; inactive = no such curve, though single readings can be large; an effect the other way counts as inactive or inconclusive. Potency is read from the fitted curve at half-maximal effect.

SMILES	Gal4-VP16 FLuc	Chronic BCR inh	uPA generation	RORg inh	a7 integrin act	Mito fusion act
COc1cc(N2Cc3ccccc3C2)ccc1C=O	0.4µM*	1%	2%	0.35µM*	13%	-28%
CC(=O)NC(=S)Nc1cccc2c(C)cc(C)nc12	11µM*	4%	-2%	1.6µM*	19%	10%
Cc1cc(C)c(NC(=S)N(CCN2CCCCC2)Cc2ccco2)c(C)c1	-8%[10 µM]	-9%	0%	10µM*	17%	14%
Cn1c(CSCc2ccccc2)n[nH]c1=S	?	-2%	-2%	11µM*	5%	-8%
CC(C)Cn1c(=O)c2ccccc2n2c(CCC(=O)O)nnc12	3%	8%	-4%	-9%	-13%	1%
CN(c1ccccc1)c1ncnc2c1ncn2C	·	·	1%	·	-11%	·
COc1cc(C2CC(c3cccs3)=NN2C(=O)CCl)ccc1OC(F)F (stereo not given)	16µM*	13%	-3%	?	-75%	-24%
Cc1cc(NCCC(C)C)n2nc(C)c(-c3ccccc3)c2n1	-12%	?	·	-81%	-11%	25%
O=C(NNC1=NCCC1)c1cccc(S(=O)(=O)N2CCCC2)c1	?	1%	-2%	8.9µM*	-7%	-6%
O=C(O)CCCCCCCCc1cn(Cc2ccc(C(=O)c3ccccc3)cc2)nn1	0%	?	?	-3%	-9%	-2%
COc1ccc(/C=N/Nc2ncc(C(F)(F)F)cc2Cl)cc1OC	3.5µM*	?	-12%	?	14%	-5%
COc1ccc(NC(=O)CCCN2C(=O)/C(=C\c3ccco3)SC2=S)cc1	?	?	-14%	11µM*	-41%	0%
O=C(Nc1cccc(-c2ccc(N3CCCCC3)nn2)c1)C(F)(F)F	10µM*	?	?	6.3µM*	-7%	-1%
O=C(CCCn1c(=S)[nH]c2ccccc2c1=O)NC1CCCC1	-8%	-11%	2%	?	2%	-2%
CCOc1ccc(NC(=S)N2CCCC2)cc1	-6%	5%	0%	-16%	-6%	-7%
CC1CC[C@@]2(OC1)OC1CC3C4CC=C5CC(O)CC[C@@]5(C)C4CC[C@]3(C)C1C2C (stereo not given in full)	-12%	·	·	1%	·	·
Cc1cc(C)cc(N2Cc3ccccc3C2)c1	9%	-5%	8%	43%	-19%	4%
O=C(NC(Cc1cc(=O)[nH]c2ccccc12)C(=O)O)c1ccc(Cl)cc1 (stereo not given)	-1%	·	·	14%	·	·
O=C(N/N=C/C=C\c1ccccc1[N+](=O)[O-])c1cccnc1	?	-13%	-1%	10µM*	-6%	-4%
CC(C(=O)O)c1ccc2c(c1)Cc1cccnc1O2 (stereo not given)	3%	·	·	12%	·	·
Cc1ccnc(NC(=O)/C=C/c2cccs2)c1	13µM*	?	-21%	8.9µM*	-11%	1%
COc1ccc(/C=N/NC(=O)c2cc(-c3ccccc3)nc3ccccc23)c(C(=O)O)c1OC	-2%	0%	-5%	-13%	?	-1%
CC(C)C[C@H](NC(=O)[C@H](CC(C)C)NC(=O)[C@H](Cc1ccccc1)NC(=O)[C@@H](N)CO)C(=O)N[C@@H](CCCNC(=N)N)C(=O)N[C@@H](CC(N)=O)C(=O)N1CCC[C@H]1C(=O)N[C@@H](CC(N)=O)C(=O)N[C@@H](CC(=O)O)C(=O)N[C@@H](CCCCN)C(=O)N[C@@H](Cc1ccc(O)cc1)C(=O)N[C@@H](CCC(=O)O)C(=O)N1CCC[C@H]1C(=O)N[C@@H](Cc1ccccc1)C(=O)O	-4%	·	·	13%	·	·
CCn1c(=S)[nH]c2sc3c(c2c1=O)CCCC3	0.63µM*	9%	-22%	0.45µM*	-26%	2%
O=C(c1cccs1)N(Cc1cccnc1)c1nc2ccc(F)cc2s1	·	18%	·	·	·	·
SMILES	Gal4-VP16 FLuc	Chronic BCR inh	uPA generation	RORg inh	a7 integrin act	Mito fusion act
Cc1ccc(Cl)cc1NC1=C/C(=N\S(=O)(=O)c2cccs2)c2ccccc2C1=O	5µM*	?	-17%	-92%	-66%	-9%
CCOC(=O)c1cc([N+](=O)[O-])c([N+](=O)[O-])cc1NC(C)=O	3.2µM*	?	-14%	5µM*	7%	3%
O=C(Nc1nc2ccccc2[nH]1)c1cccc([N+](=O)[O-])c1	?	?	-6%	0.89µM*	-30%	-4%
O=C(Cn1cnc2c(NC(=O)OCc3ccccc3)ncnc21)NCc1ccccn1	·	6%	-4%	·	-1%	-5%
Cc1noc(C)c1COC(=O)CCCc1nc2ccccc2s1	7.9µM*	3%	5%	?	13%	5%
Fc1ccc(CN2CCN(c3ncnc4scc(-c5ccccc5)c34)CC2)cc1	-5%	?	-25%	13%	-17%	0%
O=C(c1ccncc1)N1CCC2(CC1)CN(c1ccccn1)C2	7%	·	·	-2%	·	·
CCOc1ccc(CNC(=O)Cn2ccc3cc(S(=O)(=O)N4CCCC4)ccc32)cc1	-2%	0%	-2%	26%	-21%	-7%
CC(=O)Nc1ccc(S(=O)(=O)Nc2nc3ccccc3nc2Nc2cccc(S(N)(=O)=O)c2)cc1	-1%	?	1%	-15%	17%	0%
CCc1ccc(C(=O)NC(=S)Nc2ccc3c(c2)OCCO3)cc1	7.1µM*	-2%	-5%	7.1µM*	-13%	-10%
COc1ccc(S(=O)(=O)Nc2cc(SCC(=O)O)c(O)c3ccccc23)cc1	-21%	-24%	11µM*	?	-73%	-16%
CC(=O)c1ccc(NC(=S)NCCc2cccc(Cl)c2)cc1	?	-1%	-2%	18µM*	-13%	28%
O=C(N/N=C/c1ccccc1)NC1CCCCC1	-11%	-4%	-3%	42%	5%	2%
COc1ccc2nc(NC(=O)C3CCN(C(=O)c4ccco4)CC3)sc2c1	20%	-12%	1%	?	-17%	-6%
CCOc1ccc(-c2nnn(CC(=O)NCc3ccco3)n2)cc1	-1%	?	-14%	?	-25%	-7%
O=C(COc1c(Br)cc(Br)c2cccnc12)N1CCc2ccccc2C1	7.9µM*	16%	13%	5.6µM*	-16%	?
O=c1cc(-c2ccccc2)oc2c1ccc1ccccc12	-19%	·	·	0%	·	·
CC(=O)Oc1ccccc1/C=C/c1nc2ccccc2c(=O)o1	10µM*	?	?	8.9µM*	-25%	2%
